# In the library only some 8.7% were active in any assay of this set; here they are far more common.
# Vaccinia Venus = vaccinia inhibition (Venus reporter). hit rate 0.46% among 330,000. Potency, µM (doses to about 36.5 µM), inactives show at the highest dose activity change, negative = inhibition, usual class: inhibitors. AID 720580. Vaccinia virus Venus reporter expression, fluorescence; calls by dose curve; tested in A549 cells; also: nearly all actives have a fitted effect of over 30% in size
# AMA1-RON2 inh = disrupts binding of P. falciparum AMA1 to RON2 | Potency, µM (series often up to 58.2 µM), without a hit: at the top dose activity change, negative = inhibition, usual class: inhibitors | hit rate 0.2% among 360,000 | AlphaScreen AMA1-biotinylated RON2 peptide binding | AID 720542;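 also: 0% = vehicle wells and -100% = peptide control; nearly all actives have a fitted effect of over 45% in size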
#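 AMA1 (3D7) with his tag at 25 nM final met compounds first, then biotinylated RON2 peptide at 25 nM; detection used donor plus acceptor beads, 10 µg/mL apiece, read by AlphaScreen after 30 min at room temperature.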
# VACV mCherry inh = inhibitors of vaccinia virus infection (mCherry reporter signal). Vaccinia virus mCherry reporter infection, fluorescence. Potency, µM (series often up to 36.5 µM), for the others: at the highest dose activity change, negative = inhibition, usual class: inhibitors. hit rate 0.63% among 310,000; calls by dose curve; tested in A549 cells; also: nearly all actives have a fitted effect of over 35% in size
# Pf growth 48h = P. falciparum growth inhibition at 48 hours (one generation) | P. falciparum luciferase growth in erythrocytes, 48 h | Potency, µM (series often up to 28.7 µM), without a hit: at the top dose activity change, negative = inhibition, usual class: inhibitors | hit rate 5.9% among 310,000
#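 Luciferase-expressing parasites in RBCs, 2% Hct / 0.1% parasitemia final; RPMI 1640 + 0.5% Albumax; 37 C, 5% CO2, one generation; luminescence read-out, lower signal = inhibition.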
# Pf growth 96h = inhibits malaria parasite growth, 96 h. P. falciparum luciferase reporter growth, 96 h. Potency, µM (series often up to 28.7 µM), for inactives: at the top dose activity change, negative = inhibition, most hits filed as inhibitors. hit rate 6.9% among 320,000. AID 504834
#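 Readout is luminescence from an integrated firefly luciferase in P. falciparum. Red cells, 2% hematocrit and 0.05% parasitemia final, were cultured with compound through two parasite generations (96 hours) at 37 C, 5% CO2.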
# * marks the source's active call; other numbers are inactive results; i = inactive; ? = inconclusive; · = not tested or not shown; [ ] = another dose, or the depositor's remark. Unless noted, calls follow the shape of the dose curve; as a rule, active = well fitted curve in the direction sought with a large enough effect; inconclusive = small, poorly fitted or top-dose-only effect, or another doubt; inactive = no such curve, though single readings can be large; an effect the other way counts as inactive or inconclusive. Unless noted, % is scaled to controls: 0 for no effect and ±100 for the full control effect; potency is read from the fitted curve at half-maximal effect.
SMILES,Vaccinia Venus,AMA1-RON2 inh,VACV mCherry inh,Pf growth 48h,Pf growth 96h
COC(=O)C1=C(c2cccc3c2S(=O)(=O)c2ccccc2-3)C[C@@H]2CC[C@H]1N2C(=O)N1CCc2cc(OC)c(OC)cc2C1,-26.5%,-9.0%,-1.9%,3.7µM*,?
COc1ccccc1CCNC(=O)c1cc2c(=O)n3cccc(C)c3nc2n1C,-6.5%,·,-3.7%,·,·
COc1ccc(C(=O)NNC(=O)c2ccccc2[N+](=O)[O-])cc1Br,-18.0%,31.1%,?,17.5%,18.3%
COc1ccc(/C=N/NC(=O)CN(C2=NS(=O)(=O)c3ccccc32)c2ccccc2)cc1,-13.6%,22.8%,i,2.5%,17.6%
Cc1ccc(NC(=O)N2CC3CCCN3c3ccccc32)c(C)c1 (centres undefined),-3.8%,·,2.0%,·,·
Cc1cc2nc(NCCCO)n(CC(=O)c3cc(C(C)(C)C)c(O)c(C(C)(C)C)c3)c2cc1C,10µM*,3.8%,?,?,-3.2%
CN(Cc1ccccc1)CC(O)COc1ccc(CNCCCOc2cccnc2)cc1 (centres undefined),·,17.2%,·,2.08µM*,?
CCN1C(=O)[C@@H]2[C@@H](c3ccc(-c4ccc(F)cc4)cc3)N3CCCC[C@@]3(C(=O)OC)[C@@H]2C1=O,-24.3%,-10.7%,-12.6%,10.4µM*,?
O=C(c1ccco1)N1N=C(c2cccs2)CC1c1ccccc1O (centres undefined),-17.9%,0.4%,-14.6%,8.28µM*,?
COc1ccccc1N1CCN(C2CCCN(Cc3cccc(O)c3)C2)CC1 (centres undefined),·,5.9%,·,?,1.17µM*
c1ccc(N2CCN(c3nc(NCc4ccco4)c4ccccc4n3)CC2)cc1,?,-29.4%,·,2.33µM*,2.33µM*
CCOc1ccc(OCC)c(NC(=O)c2ccc(CNc3c(N4CCCC4)c(=O)c3=O)cc2)c1,0.0%,13.6%,-11.3%,11.7µM*,?
Cc1ccc(C23CC4CC(CC(C(=O)N5CCN(C)CC5)(C4)C2)C3)cc1,·,1.4%,·,?,?
CC(=O)Nc1ccc(/C=N/N2CCCCC2)cc1,-0.8%,-19.6%,7.0%,255.0%,79.2%
CCc1ccc(-n2c(=O)c3c4c(sc3n(CC(=O)c3ccc(F)cc3)c2=O)CCC4)cc1,-20.4%,·,-6.3%,·,·
CCCCCc1cc(=O)oc2c(C(CCN3CCN(c4ccccc4)CC3)c3ccc4c(c3)OCO4)c(OC)cc(OC)c12 (centres undefined),-9.5%,-27.5%,-27.0%,7.38µM*,5.22µM*
COc1ccc(S(=O)(=O)N2CCC(c3nc4ccccc4s3)CC2)cc1OC,-11.6%,·,-2.2%,·,·
COc1ccc2nc(N(Cc3cccnc3)C(=O)CCc3ccccc3)sc2c1,-12.1%,·,-3.6%,·,·
C=CCN(c1ccccc1)S(=O)(=O)c1cccc(C(=O)NCC(c2cccs2)N2CCOCC2)c1 (centres undefined),-22.8%,40.6%,?,10.4µM*,?
COc1ccccc1C(=O)NCC(=O)N1CCN(C/C=C/c2ccccc2)CC1,-16.1%,0.6%[11.6 µM],-3.3%,·,·
CN(C)S(=O)(=O)c1cccc(COC(=O)c2cc([N+](=O)[O-])ccc2N2CCOCC2)c1,-9.4%,-28.0%,?,13.1µM*,10.4µM*
O=C(CCCc1nc(-c2ccco2)no1)Nc1ccccc1[N+](=O)[O-],-4.6%[7.34 µM],·,-5.0%[7.34 µM],·,·
COCCCNc1nc2nonc2nc1N1C[C@H]2CC[C@H]1C2,-6.0%,7.9%,i,-17.2%,?
O=C(NC1CC1)c1cc(-c2ccc(Br)cc2)nc2ccccc12,·,-4.2%,·,?,?
CN(C)/C=C(\C#N)c1nc2ccccc2[nH]1,-1.0%,12.0%,i,33.5%,?
SMILES,Vaccinia Venus,AMA1-RON2 inh,VACV mCherry inh,Pf growth 48h,Pf growth 96h
COC(=O)c1ccc(C2c3[nH]c4ccccc4c3C[C@H]3C(=O)N(C4CCN(Cc5ccccc5)CC4)CC(=O)N23)cc1 (some centres undefined),·,-6.6%,·,4.65µM*,3.29µM*
Cc1cc(N2CCC(C)CC2)nc2cccc(O)c12,?,-16.1%,-7.4%,·,11.7µM*
C=CCNc1nc(NCC)nc(N2CCOCC2)n1,-13.3%,0.9%,·,6.8%,?
CC(C)CC(=O)NC1CC(=O)N(c2ccc3c(c2)OCCO3)C1 (centres undefined),-5.7%,·,1.8%,·,·
CCCCCc1cc(=O)oc2c(C(CCN3CCCC(C)C3)c3ccc(OC)cc3)c(OC)cc(OC)c12 (centres undefined),?,-15.5%,-15.1%,?,3.29µM*
O=C(NC1=NCCS1)c1cc(-c2cccc(Br)c2)nc2ccccc12,-28.4%,21.7%,-6.9%,?,-5.7%
COc1ccc(NC(=O)COc2cccc3c2CCN(Cc2cccnc2)C3=O)c(OC)c1,·,-0.5%,·,5.22µM*,1.31µM*
COCC(=O)Nc1cc(C(=O)N2CCc3ccccc3C2)c2c(c1)nc(-c1ccncc1)n2C,-8.5%,·,-10.2%,·,·
COc1ccccc1Nc1nc(NCc2ccco2)c2ccccc2n1,-16.5%,-19.7%,?,?,?
CC(C)OCCCNc1ncnc2sc3c(c12)CCCC3,-25.8%,·,-8.3%,·,·
N#CC1=C(N)Oc2cc(O)ccc2C1c1ccncc1 (centres undefined),-15.9%,-3.3%,-11.9%,0.3%,9.28µM*
CCN(Cc1ccncc1)Cc1ccc2c(c1)CN(C(=O)c1ccc(OC)cc1)CCO2,2.4%,·,-10.7%,·,·
CCOC(=O)CSc1nc(-c2ccc(C)cc2C)cc(-c2ccccc2)c1C#N,-11.7%,·,-16.3%,·,·
CSc1ccccc1C(=O)NC1CCCN(Cc2ccccc2F)C1 (centres undefined),-15.4%,0.0%,-23.5%,-12.5%,-8.5%
O=C(NC(NC(=S)Nc1ccc(Cl)cc1)C(Cl)(Cl)Cl)c1ccco1 (centres undefined),-24.4%,-12.7%,?,10.4µM*,20.5%
COc1ccc(/C=C(\C#N)C(=O)Nc2cc(S(=O)(=O)N3CCCCC3)ccc2N2CCCCC2)cc1,5.8%,6.1%,-7.1%,?,8.28µM*
Cc1ccc(NC(=O)C2C3C=CC4(O3)C2C(=O)N(CCCN2CCOCC2)C4C(=O)NC2CCCCC2)cc1Cl (centres undefined),-11.5%,-7.2%,i,2.1%,2.08µM*
COc1ccccc1CCNC(=O)C(=O)Nc1cc2c3c(c1)CC(=O)N3CCC2,-15.7%,-17.4%,-5.8%,1.17µM*,1.04µM*
COc1cc(NS(C)(=O)=O)ccc1Cc1c2ccccc2nc2ccccc12,?,·,1.26µM*,·,·
O=C(CCl)N(Cc1ccccc1)c1ccccc1,·,-3.6%,·,10.4µM*,?
CC1=C(c2ccc(C(C)C)cc2)S(=O)(=O)N=C1N1CCC(C(=O)NCc2ccc(C)o2)CC1,-7.0%,·,-3.8%,·,·
COc1ccccc1N1CCN(C2CCCN(Cc3c(F)cccc3F)C2)CC1 (centres undefined),·,-5.3%,·,15.6%,-62.3%
CCOC(=O)N1CCC(NC(=O)c2ccc3c(c2)N(Cc2ccccc2)CCS3)CC1,·,-12.0%,·,·,?
Cc1nc2cccnc2n1-c1cccc(C(=O)N2CCN(c3ccc(Cl)cc3)CC2)c1,-27.9%,·,-25.6%,·,·
Cc1cc(C(C)(C)C)ccc1OCCCCN1CCCC1,-23.7%,?,-1.7%,?,3.2%
CN(C(=O)COC(=O)c1c2c(nc3ccccc13)CCCC2)c1c(N)n(Cc2ccccc2)c(=O)[nH]c1=O,-5.0%,2.8%,0.0%,13.1µM*,8.28µM*
Cc1c(C(=O)NCc2ccccc2)oc2ccc(S(=O)(=O)N3CCC4(CC3)OCCO4)cc12,·,-0.7%,·,?,50.9%
Cc1ccc(C2=NN(C(=O)c3cccs3)C(c3ccccc3O)C2)cc1 (centres undefined),11.2%,-1.8%,-0.8%,?,23.5%

# Screens deposited in PubChem by National Center for Advancing Translational Sciences (NCATS).
